Shown are actives, neighbours in structure and some others; about 2.1% of the full set was active somewhere.
CF NFkB inh – inhibitors of cystic fibrosis induced NF-kB; AID 588850; 0.86% of 360,000 active; KKLEB NF-kB-GFP reporter, PAF-induced, GFP fluorescence overnight; inhibition, % at 5 µM;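 active = at least 50% inhibition at 5 µM, scaled per plate between neutral and stimulator controls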;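 also: PAF is a Pseudomonas aeruginosa culture filtrate used as stimulus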
HIF-2a block – HIF-2a inhibition. 0.72% of 360,000 active. inhibition, % at 18.8 µM. 786-0 RCC cells HIF-2a reporter, luciferase luminescence, overnight;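 active = inhibition of the luminescence signal of 40% or more relative to plate controls, in a single-dose primary screen at 18.75 µM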
KKLEB tox – reduces viability of KKLEB cystic fibrosis airway cells; activity change (cytotoxicity), % at 5 µM; KKLEB CF airway cells viability, ATPlite luminescence, overnight; active compounds read low; cells stimulated with P. aeruginosa culture filtrate; 0.36% of 360,000 active;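 active = corrected activity change at or below -50% at 5 µM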
EWS-Fli block – inhibitors of EWS/Fli oncoprotein transcriptional activity; A673 NR0B1-luciferase reporter, viability-normalised; inhibition, % at 12.6 µM; 0.67% of 350,000 active;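 active = mean inhibition of at least 50% after viability correction, with every replicate also passing that limit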;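 also: firefly luciferase signal divided by Alamar Blue viability fluorescence both relative to DMSO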
PAX8 inh HTS – lowers PAX8-driven luciferase in RMG-I cells. RMG-I TPO-luciferase reporter, SteadyGlo, 24 h. inhibition, % at 12.6 µM. 1.2% of 360,000 active;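 active = mean replicate inhibition at least 60% with every replicate also reaching 60%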;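 also: luciferase light reporting Pax8 driven TPO promoter activity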
Numbers stand for hits; 0 = inactive; - = not tested or not shown.

SMILES	CF NFkB inh	HIF-2a block	KKLEB tox	EWS-Fli block	PAX8 inh HTS
C[C@@H]1CCCCO[C@@H](CN(C)S(=O)(=O)c2ccc(Cl)cc2)[C@H](C)CN([C@@H](C)CO)C(=O)c2cc(N(C)C)ccc2O1	-	-	-	0	79.3
C[C@H](CO)N1C[C@H](C)[C@@H](CN(C)Cc2ccc(Cl)c(Cl)c2)OCCCC[C@H](C)Oc2ccc(NS(=O)(=O)c3ccc(F)cc3)cc2C1=O	-	-	-	0	104.9
COc1ccc2c3c([nH]c2c1)[C@H](CO)N(CC1CC1)CC31CN(C(=O)C2CCOCC2)C1	-	-	-	0	0
Cc1ccc2nc(/C(C#N)=C\c3ccc([N+](=O)[O-])o3)[nH]c2c1	0	0	-68	-	-
Cc1ccccc1-c1ccc2c(c1)O[C@H](CN(C)C(=O)Nc1ccc(C(F)(F)F)cc1)[C@@H](C)CN([C@H](C)CO)S2(=O)=O	-	-	-	0	77.1
O=C(Nc1cccc(Cl)c1)c1ccc2c(c1)SC1=NS(=O)(=O)CCN12	0	0	0	0	74.5
O=C(NC1CCCCC1)N1CC(=O)N2[C@H](CO)[C@@H](c3ccc(-c4cccnc4)cc3)[C@@H]2C1	-	-	-	0	-
CCSc1ccccc1C(=O)N1CCCC1	0	0	0	-	-
C[C@@H]1CN([C@H](C)CO)C(=O)c2cc(NC(=O)CCCN(C)C)ccc2O[C@@H](C)CCCCO[C@@H]1CN(C)Cc1ccc2c(c1)OCO2	-	-	-	0	0
C[C@@H]1CCCCO[C@@H](CN(C)C(=O)C2CCCCC2)[C@@H](C)CN([C@@H](C)CO)C(=O)c2cc(NC(=O)C3CCCCC3)ccc2O1	-	-	-	0	0
COc1ccccc1C#Cc1ccc([C@H]2[C@H](C#N)N(C(=O)C3CCCC3)[C@H]2CO)cc1	-	-	-	0	107.5
Cc1nn(-c2ccc(Cl)cc2)c(=O)c2ccccc12	0	0	0	0	0
Cc1cc(-c2ccccc2)n2ncc(-c3ccccc3)c2n1	0	0	0	0	0
O=C(N/N=C/c1ccccn1)c1cc(-c2ccc(Br)cc2)nc2ccccc12	0	0	0	0	65.8
O=C1c2cccnc2-c2ncccc21	0	0	0	-	-
O=C(Cc1ccccc1)N1CC[C@@H]2[C@H]1c1cc(-c3cccc(F)c3)ccc1N[C@@H]2CO	-	-	-	0	68
CC(C)(C)OC(=O)N[C@@H](Cc1ccccc1)c1nnc(S(=O)(=O)Cc2ccccc2)o1	-	-	-	-	0
C[C@@H]1CN([C@H](C)CO)C(=O)c2cc(NS(=O)(=O)c3ccccc3)ccc2O[C@@H](C)CCCCO[C@H]1CN(C)Cc1ccc(Cl)c(Cl)c1	-	-	-	0	94
O=C(C1CC1)N1CCCCN2[C@@H](CO)[C@@H](c3ccc(-c4cccc(F)c4)cc3)[C@@H]2C1	-	-	-	0	0
CCCC(=O)O[C@]1(C(=O)CO)CC[C@H]2[C@@H]3CCC4=CC(=O)CC[C@]4(C)[C@H]3[C@@H](O)C[C@@]21C	95	0	0	0	0
COc1ccc(CCN2C(=O)CSC2=S)cc1OC	0	61	0	0	90
Cc1ccc(OCC(=O)Nc2ccc(O)c(-c3nc4ccccc4o3)c2)cc1	70.3	0	-60.8	-	-
C[C@H](CO)N1C[C@H](C)[C@@H](CN(C)C(=O)NC2CCCCC2)Oc2ccc(NS(=O)(=O)c3ccc(Cl)cc3)cc2C1=O	-	-	-	0	0
CCCCOC(=O)NC1CCc2cc(OC)c(OC)c(OC)c2-c2ccc(SC)c(=O)cc21 (stereo unspecified)	0	0	0	55	79
Cc1ccc(/C=C2/CNC/C(=C/c3ccc(C)cc3)C2=O)cc1	80	85	-63	53	0
SMILES	CF NFkB inh	HIF-2a block	KKLEB tox	EWS-Fli block	PAX8 inh HTS
Cc1cc(NC2CCCC2)n2ncc(-c3ccccc3)c2n1	0	0	0	62.2	0
C[C@@H]1CN([C@@H](C)CO)C(=O)c2cc(NS(=O)(=O)c3ccc(Cl)cc3)ccc2O[C@@H](C)CCCCO[C@@H]1CN(C)Cc1ccc2c(c1)OCO2	-	-	-	0	71.5
CN1C/C(=C\c2ccc(N3CCOCC3)cc2)C(=O)/C(=C/c2ccc(N3CCOCC3)cc2)C1	0	0	0	-	-
O=C(C[n+]1cc(-c2ccc(F)cc2)n2c1CCC2)N1c2ccccc2Sc2ccccc21	0	0	0	0	0
COc1ccc([Si](C)(C)[C@@H]2[C@@H](CCO)O[C@]3(C(=O)N(Cc4ccc(N5CCOC5=O)cc4)c4ccccc43)[C@H]2C)cc1	-	-	-	0	97
Cc1noc(C)c1NC(=O)N[C@H]1CC[C@@H](CCNC(=O)C2CCOCC2)O[C@@H]1CO	-	-	-	0	0
COc1cccc(S(=O)(=O)N[C@H]2CC[C@H](CCNC(=O)Nc3cc(F)ccc3F)O[C@@H]2CO)c1	-	-	-	0	0
Cc1onc(-c2ccccc2)c1C(=O)OCCOc1ccccc1F	0	0	0	0	0
CCN(CC)C(=O)C1CCCN(c2ncnc3c2cnn3-c2cccc(C)c2)C1 (stereo unspecified)	0	0	0	-	-
CC1=NOC(=O)/C1=C\c1ccc(-c2cc(Cl)ccc2Cl)o1	66	0	0	-	-
O=C(Nc1nc(-c2ccccn2)cs1)c1cc(S(=O)(=O)N2CCOCC2)ccc1F	0	0	0	0	0
COc1cc2c(c(OC)c1OC)-c1ccc(NC(=O)c3ccccc3)c(=O)cc1[C@@H](NC(C)=O)CC2	0	0	0	54	0
CC(=O)OCC(O)C1(O)CCC2C3CCC4=CC(=O)CCC4(C)C3C(O)CC21C (stereo unspecified)	0	0	0	0	-
Cc1noc(C)c1NC(=O)N(C)C[C@H]1Oc2c(NC(=O)Nc3ccc(C(F)(F)F)cc3)cccc2C(=O)N([C@H](C)CO)C[C@H]1C	-	-	-	0	-
Cc1ccc(C(=O)O/N=C(\N)c2ccccn2)c(Cl)c1	0	73	-72	86	105
CC(C)(C)c1ccc(NC(=O)COC(=O)c2ccc3ncsc3c2)cc1	0	0	0	0	0
CCCNC(=O)N1[C@@H]2c3ccc(-c4cccc(F)c4)c(=O)n3C[C@H]1[C@H](CO)[C@H]2C(=O)NC1CCC1	-	-	-	0	0
COc1ccc(C#Cc2ccc([C@@H]3[C@H](CO)N4CCCCN(C(=O)Nc5cccc(F)c5)C[C@@H]34)cc2)cc1	-	-	-	0	76
COCc1cn(CC[C@@H]2CC[C@H](NC(=O)Cc3cccnc3)[C@H](CO)O2)nn1	-	-	-	0	0
COc1ccc2c3c([nH]c2c1)[C@H](CO)N(C(=O)CN(C)C)CC31CN(Cc2ccccc2Cl)C1	-	-	-	0	-
